Laboratory results: the supplement of paper PMC10849652
The full data set covers some 7,900 targets. This sample favours those with a hit. About 0.6% of all pairs of compound and target were hits. Values without a mark were called inactive.

Legend:
Test in all cases: log2 fold change, soluble protein after heating vs DMSO (PISA); higher = thermal stabilisation; K562 cells, 10 uM, 30 min; active = over 0.2 and 3.5 SD of the protein, either way, in both replicates (recomputed)
[1] = compound: C/C(=N\NC(=O)C1=CC(=CC=C1)S(=O)(=O)N2CCOCC2)/C3=C(C=CC(=C3)Cl)O
How it was run: (§1)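 K562 cells at 2×10^6 cells/mL were given 10 μM compound for 30 min. Aliquots then went through 3 min of heating across 48°C-58°C, were pooled, and were extracted in PBS with 0.5% NP-40 at 4°C, and the supernatant after 21,000xg for 90 min was quantified by TMTpro 16plex LC-MS/MS with channel sums equalised. Thermal stability relative to control samples, from duplicates, is given as log2 fold change.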

[2] = compound: C1=CC2=C(C=CC(=C2)/C=C\3/C(=O)NC(=NCC4=CC=CS4)S3)N=C1
How it was run: as §1

[3] = compound: C1=CC2=NC=CN=C2C=C1/C=C/3\C(=O)NC(=O)S3
How it was run: as §1

[4] = compound: C1=CC=C2C(=C1)C3=NNC4=CC=CC(=C43)C2=O
How it was run: as §1

[5] = compound: C1CCN(C1)C(=O)NC2=CC=CC(=C2)NC3=NC=C(C(=N3)NCCC4=CN=CN4)Br
How it was run: as §1

[6] = compound: C1CN(CCC1(CC2=CC=C(C=C2)Cl)N)C3=NC=NC4=C3C=CN4
How it was run: as §1

[7] = compound: C=CC(=O)N1CCC[C@@H](n2nc(-c3ccc(Oc4ccccc4)cc3)c3c(N)ncnc32)C1 [ibrutinib]
How it was run: as §1

[8] = compound: CC(=O)c1cnc2ccc(-c3cc(Cl)c(O)c(Cl)c3)nc2c1N[C@H]1CC[C@H](CN(C)C)CC1
How it was run: as §1

[9] = compound: CC1=C(C(CC(=O)N1)C2=CC=C(C=C2)C(F)(F)F)C(=O)NC3=C(C=C4C(=C3)C=NN4)F
How it was run: as §1

[10] = compound: CC1=C(C2=C(C=C1)C(=O)C3=CC=CC=C3N2CCCN)C
How it was run: as §1

[11] = compound: C1COCCN1CCN2C3=CC=CC=C3N=C2NC(=O)C4=CC(=CC=C4)[N+](=O)[O-] [IRAK-1-4 Inhibitor I]
How it was run: as §1

[12] = compound: CC(C)N(C[C@H]1O[C@@H](n2cnc3c(N)ncnc32)[C@H](O)[C@@H]1O)[C@H]1C[C@@H](CCc2nc3cc(C(C)(C)C)ccc3[nH]2)C1 [pinometostat]
How it was run: as §1

[13] = compound: C#Cc1cccc(Nc2ncnc3cc(OCCOC)c(OCCOC)cc23)c1 [erlotinib]
How it was run: as §1

[14] = compound: C1=CC(=C(C=C1Cl)C2=NC3=NC=CN=C3C(=N2)NC4=CC=NC=C4)F
How it was run: as §1

[15] = compound: C1=CC(=CC=C1C2=NC3=C(N2)C=C(C=C3)C(=O)N)OC4=CC=C(C=C4)Cl
How it was run: as §1

[16] = compound: C1=CC=C(C=C1)C2=NC(=C(N2)C3=CC=NC=C3)C4=CC(=C(C=C4)Cl)O
How it was run: as §1

[17] = compound: CC(C)(C)Cn1c(N)nc2ccc(-c3[nH]c(C(C)(C)C)nc3-c3ccc(F)cc3)nc21 [ralimetinib]
How it was run: as §1

[18] = compound: CC(C)(O)CC(=O)NCCn1ccc2ncnc(Nc3ccc(Oc4cccc(C(F)(F)F)c4)c(Cl)c3)c21
How it was run: as §1

[19] = compound: CC(C)C1=C2N=C(C=C(N2N=C1)NCC3=CC=CC=C3)NCCCCCCN
How it was run: as §1

[20] = compound: CC(C)C[C@@H](C=O)NC(=O)[C@H](CC(C)C)NC(=O)[C@H](CC(C)C)NC(=O)OCc1ccccc1
How it was run: as §1

Chain of UniProt Q96GF1 (Q96GF1 whole entry, looked up): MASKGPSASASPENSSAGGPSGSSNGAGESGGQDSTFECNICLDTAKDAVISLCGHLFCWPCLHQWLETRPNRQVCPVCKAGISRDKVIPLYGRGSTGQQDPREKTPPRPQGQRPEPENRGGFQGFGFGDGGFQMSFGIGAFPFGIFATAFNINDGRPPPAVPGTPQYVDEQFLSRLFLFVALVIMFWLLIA
Chain of UniProt Q9BY78 (Q9BY78 whole entry, looked up): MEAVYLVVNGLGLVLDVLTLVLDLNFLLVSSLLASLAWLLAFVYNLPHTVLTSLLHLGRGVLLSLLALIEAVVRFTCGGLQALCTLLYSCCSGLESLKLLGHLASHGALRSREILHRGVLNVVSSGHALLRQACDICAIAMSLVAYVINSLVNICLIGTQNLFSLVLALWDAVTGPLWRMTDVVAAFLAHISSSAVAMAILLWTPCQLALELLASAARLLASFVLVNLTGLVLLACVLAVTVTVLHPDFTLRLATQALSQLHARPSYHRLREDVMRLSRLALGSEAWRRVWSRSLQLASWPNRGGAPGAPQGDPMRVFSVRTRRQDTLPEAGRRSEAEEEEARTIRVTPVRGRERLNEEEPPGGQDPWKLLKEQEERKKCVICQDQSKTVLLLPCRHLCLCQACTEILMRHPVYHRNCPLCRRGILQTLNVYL
Chain of UniProt Q86UA6 (Q86UA6 whole entry, looked up): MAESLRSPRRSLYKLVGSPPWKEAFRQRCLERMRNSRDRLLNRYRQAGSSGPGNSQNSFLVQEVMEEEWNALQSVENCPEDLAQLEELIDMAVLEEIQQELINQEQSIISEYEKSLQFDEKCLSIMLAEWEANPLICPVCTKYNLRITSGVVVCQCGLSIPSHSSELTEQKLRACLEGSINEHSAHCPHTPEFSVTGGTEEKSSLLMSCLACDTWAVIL
Chain of UniProt Q9H4P4 (Q9H4P4 whole entry, looked up): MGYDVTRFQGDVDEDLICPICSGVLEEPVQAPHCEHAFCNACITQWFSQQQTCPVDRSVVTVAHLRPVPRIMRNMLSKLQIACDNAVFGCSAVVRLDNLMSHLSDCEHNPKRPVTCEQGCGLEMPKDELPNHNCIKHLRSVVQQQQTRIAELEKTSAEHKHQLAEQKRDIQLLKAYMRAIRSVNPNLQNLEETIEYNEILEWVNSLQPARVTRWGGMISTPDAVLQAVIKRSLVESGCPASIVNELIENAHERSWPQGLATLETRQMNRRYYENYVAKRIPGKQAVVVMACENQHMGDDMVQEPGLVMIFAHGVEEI
Chain of UniProt Q86X27 (Q86X27 whole entry, looked up): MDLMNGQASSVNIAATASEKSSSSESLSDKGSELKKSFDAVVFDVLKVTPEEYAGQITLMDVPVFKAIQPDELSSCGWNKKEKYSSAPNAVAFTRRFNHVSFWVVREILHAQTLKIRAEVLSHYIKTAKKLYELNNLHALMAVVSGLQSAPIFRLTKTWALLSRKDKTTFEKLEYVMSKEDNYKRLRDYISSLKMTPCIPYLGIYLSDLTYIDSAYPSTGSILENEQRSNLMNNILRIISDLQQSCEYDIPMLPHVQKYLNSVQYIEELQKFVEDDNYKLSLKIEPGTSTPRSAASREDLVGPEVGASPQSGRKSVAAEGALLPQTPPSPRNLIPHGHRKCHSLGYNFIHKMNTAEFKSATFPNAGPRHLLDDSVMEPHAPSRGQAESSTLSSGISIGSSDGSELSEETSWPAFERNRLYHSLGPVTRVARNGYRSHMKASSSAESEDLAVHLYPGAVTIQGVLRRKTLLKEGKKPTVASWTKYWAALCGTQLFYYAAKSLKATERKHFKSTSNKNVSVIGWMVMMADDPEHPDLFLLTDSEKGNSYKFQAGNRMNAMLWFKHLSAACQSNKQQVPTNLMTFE
Chain of UniProt P78332 (P78332 whole entry, looked up): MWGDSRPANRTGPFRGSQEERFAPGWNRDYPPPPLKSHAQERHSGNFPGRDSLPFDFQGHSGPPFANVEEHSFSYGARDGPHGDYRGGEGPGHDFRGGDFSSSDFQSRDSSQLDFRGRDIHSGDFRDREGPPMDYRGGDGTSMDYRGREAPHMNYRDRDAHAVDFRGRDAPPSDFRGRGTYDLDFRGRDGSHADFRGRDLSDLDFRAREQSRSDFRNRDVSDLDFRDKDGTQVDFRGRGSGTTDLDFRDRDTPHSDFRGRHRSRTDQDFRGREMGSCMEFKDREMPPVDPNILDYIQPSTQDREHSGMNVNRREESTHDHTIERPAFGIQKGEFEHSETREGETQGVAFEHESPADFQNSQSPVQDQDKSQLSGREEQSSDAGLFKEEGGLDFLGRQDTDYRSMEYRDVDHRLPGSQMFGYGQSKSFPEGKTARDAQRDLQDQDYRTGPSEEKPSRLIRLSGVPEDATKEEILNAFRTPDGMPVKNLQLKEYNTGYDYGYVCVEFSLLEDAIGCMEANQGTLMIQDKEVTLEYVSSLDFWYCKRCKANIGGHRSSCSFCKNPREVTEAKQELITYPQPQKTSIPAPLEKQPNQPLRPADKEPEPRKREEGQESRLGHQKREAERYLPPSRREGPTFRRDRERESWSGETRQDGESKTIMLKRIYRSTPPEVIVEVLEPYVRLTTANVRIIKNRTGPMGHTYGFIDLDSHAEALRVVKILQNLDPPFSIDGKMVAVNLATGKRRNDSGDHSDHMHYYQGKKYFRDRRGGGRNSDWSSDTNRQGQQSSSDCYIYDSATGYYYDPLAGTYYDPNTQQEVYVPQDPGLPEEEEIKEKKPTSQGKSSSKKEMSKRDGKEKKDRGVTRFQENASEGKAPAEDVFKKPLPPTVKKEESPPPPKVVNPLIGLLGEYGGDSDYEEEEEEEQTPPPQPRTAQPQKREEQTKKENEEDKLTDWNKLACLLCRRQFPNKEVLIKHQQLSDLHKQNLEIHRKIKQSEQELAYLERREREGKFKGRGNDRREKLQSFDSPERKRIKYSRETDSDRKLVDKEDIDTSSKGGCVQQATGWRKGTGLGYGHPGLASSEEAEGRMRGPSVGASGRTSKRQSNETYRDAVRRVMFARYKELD
Chain of UniProt P60903 (P60903 whole entry, looked up): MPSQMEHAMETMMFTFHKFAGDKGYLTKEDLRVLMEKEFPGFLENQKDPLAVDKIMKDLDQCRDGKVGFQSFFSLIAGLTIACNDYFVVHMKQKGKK
Chain of UniProt O75056 (O75056 whole entry, looked up): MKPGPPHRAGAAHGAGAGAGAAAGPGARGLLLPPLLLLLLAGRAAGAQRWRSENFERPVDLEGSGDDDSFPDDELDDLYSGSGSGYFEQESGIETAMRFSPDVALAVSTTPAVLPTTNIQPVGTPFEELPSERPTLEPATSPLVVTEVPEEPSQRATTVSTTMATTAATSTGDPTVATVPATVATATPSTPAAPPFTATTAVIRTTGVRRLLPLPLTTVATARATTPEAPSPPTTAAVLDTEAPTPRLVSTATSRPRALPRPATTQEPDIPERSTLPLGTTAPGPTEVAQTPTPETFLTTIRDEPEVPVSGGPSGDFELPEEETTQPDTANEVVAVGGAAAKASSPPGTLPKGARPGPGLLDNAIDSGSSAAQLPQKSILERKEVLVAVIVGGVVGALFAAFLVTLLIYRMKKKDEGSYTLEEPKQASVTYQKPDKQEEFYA
Chain of UniProt O75582 (O75582 whole entry, looked up): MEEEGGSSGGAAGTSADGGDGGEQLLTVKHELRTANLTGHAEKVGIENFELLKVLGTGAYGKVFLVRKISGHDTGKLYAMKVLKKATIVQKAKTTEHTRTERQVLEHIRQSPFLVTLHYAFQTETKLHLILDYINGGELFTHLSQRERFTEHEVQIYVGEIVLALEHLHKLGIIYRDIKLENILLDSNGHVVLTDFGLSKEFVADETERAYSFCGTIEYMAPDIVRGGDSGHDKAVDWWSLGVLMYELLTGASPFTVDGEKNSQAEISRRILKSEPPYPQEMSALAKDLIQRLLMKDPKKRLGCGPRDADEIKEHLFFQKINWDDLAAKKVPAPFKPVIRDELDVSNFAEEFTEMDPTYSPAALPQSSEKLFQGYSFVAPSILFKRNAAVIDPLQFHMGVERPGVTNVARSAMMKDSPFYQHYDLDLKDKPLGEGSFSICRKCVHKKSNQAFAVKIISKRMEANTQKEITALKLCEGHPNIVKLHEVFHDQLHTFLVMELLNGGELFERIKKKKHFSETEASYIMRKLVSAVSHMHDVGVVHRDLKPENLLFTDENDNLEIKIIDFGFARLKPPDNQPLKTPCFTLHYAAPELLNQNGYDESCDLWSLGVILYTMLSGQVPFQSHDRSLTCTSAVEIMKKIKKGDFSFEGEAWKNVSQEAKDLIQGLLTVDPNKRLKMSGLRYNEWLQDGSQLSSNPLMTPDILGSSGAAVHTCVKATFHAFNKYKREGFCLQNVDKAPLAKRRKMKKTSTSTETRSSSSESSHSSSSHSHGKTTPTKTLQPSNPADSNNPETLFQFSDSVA
Chain of UniProt O14796 (O14796 whole entry, looked up): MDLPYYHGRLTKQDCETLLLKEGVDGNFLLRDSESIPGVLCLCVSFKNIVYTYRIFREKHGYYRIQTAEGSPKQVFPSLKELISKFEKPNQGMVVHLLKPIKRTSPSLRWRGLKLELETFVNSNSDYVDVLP

Target | log2 fold change [1] | log2 fold change [2] | log2 fold change [3] | log2 fold change [4] | log2 fold change [5] | log2 fold change [6] | log2 fold change [7] | log2 fold change [8] | log2 fold change [9] | log2 fold change [10] | log2 fold change [11] | log2 fold change [12] | log2 fold change [13] | log2 fold change [14] | log2 fold change [15] | log2 fold change [16] | log2 fold change [17] | log2 fold change [18] | log2 fold change [19] | log2 fold change [20]
S100A10 (UniProt P60903) | 0.122 | 0.194 | 0.052 | -0.096 | -0.042 | -0.013 | 0.605 | -0.345 | -0.06 | 0.522 |  |  |  |  |  |  |  |  |  | 
RBM6 (UniProt P78332) | 0.019 | 0.036 |  | -0.1 | 0.048 | 0.018 |  | -0.208 | -0.19 | -0.16 | 0.146 | -0.09 |  |  |  |  |  |  |  | 
SH2D1B (UniProt O14796) | -0.059 | 0.057 |  | -0.406 | -0.036 | 0.028 |  | -1.57 (active) | 0.106 | -0.004 | 0.202 | 0.027 | -0.294 | -0.218 | -0.098 | -0.228 | 0.042 | -0.052 | 0.095 | 0.005
RPAIN isoform 8 (UniProt Q86UA6) | 0.205 | -0.03 | 0.048 | 0.009 | -0.035 | -0.002 | 0.034 | -0.124 |  | -0.168 | -0.022 | 0.011 |  | 0.085 |  | 0.083 | -0.048 | 0.048 |  | -0.221
SIK3 (UniProt H0Y4E8) | 0.045 | 0.074 |  | -0.099 | 0.051 | 0.15 |  | -0.425 (active) | 0.179 | -0.124 | 0.043 | -0.036 | -0.074 |  | 0.094 | -0.163 | 0.135 |  | 0.186 | -0.167
RNF41 (UniProt Q9H4P4) | 0.043 | -0.074 | -0.146 | -0.002 |  |  | -0.104 | 0.082 |  |  |  |  |  |  |  |  |  |  |  | 
RNF26 (UniProt Q9BY78) |  |  | -0.08 |  |  |  | -0.033 |  |  |  |  |  |  |  |  | -0.073 | 0.095 |  |  | 0.281
RNF185 (UniProt Q96GF1) | -0.006 | 0.136 | 0.026 | -0.007 | 0.457 | -0.031 | 0.045 | 0.087 | 0.006 | 0.276 |  |  | -0.054 |  | 0.009 | 0.133 | -0.04 |  | -0.011 | -0.003
RALGPS2 (UniProt Q86X27) | -0.07 | -0.079 | 0.111 | -0.012 | -0.06 | 0.154 | 0.061 | -0.045 |  | 0.029 | -0.249 | 0.397 | -0.43 | -0.321 | 0.037 |  |  | 0.051 | 0.141 | 
RPS6KA5 (UniProt O75582) |  |  |  |  |  |  |  |  |  |  | 0.071 | -0.431 | 0.239 | -0.079 | -0.234 | -0.091 | -0.11 | -0.042 | -0.218 | 0.069
SDC3 (UniProt O75056) | -0.135 | 0.05 |  | -0.157 | -0.139 | 0.203 |  | 0.089 | 0.042 | -0.036 |  |  |  | -0.015 |  |  |  | -0.006 |  | 
